From PubChem BioAssay (NCI)
The panel holds about 83,000 compounds, 20% with a hit somewhere; the sample as a whole holds those more often.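 Results are percent growth after 48 hours of single-concentration exposure. 100 means growth as in untreated cells, lower positive values show inhibition; negative values down to -100 show cell death.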 Values without a mark were called inactive. Active and inactive are the calls of the source. The calls were made as follows: active = growth percent below 10; inactive = the rest.

Key:
Experiment in all cases: NCI-60 one-dose screen, 48 h (100 = growth as untreated, 0 = no growth, -100 = all killed)
Settings in all cases: 10 µM unless noted
HCT-15 colon = test system: HCT-15 colon
HT29 colon = test system: HT29 colon
SNB-75 CNS = test system: SNB-75 CNS
SNB-19 CNS = test system: SNB-19 CNS
U251 CNS = test system: U251 CNS
PC-3 prostate = test system: PC-3 prostate
SK-MEL-5 melanoma = test system: SK-MEL-5 melanoma
UACC-62 melanoma = test system: UACC-62 melanoma
LOX IMVI melanoma = test system: LOX IMVI melanoma
SK-MEL-28 melanoma = test system: SK-MEL-28 melanoma
SK-MEL-2 melanoma = test system: SK-MEL-2 melanoma
SN12C renal = test system: SN12C renal
UO-31 renal = test system: UO-31 renal
TK-10 renal = test system: TK-10 renal
ACHN renal = test system: ACHN renal
CAKI-1 renal = test system: CAKI-1 renal
CCRF-CEM leukemia = test system: CCRF-CEM leukemia
MOLT-4 leukemia = test system: MOLT-4 leukemia
A498 renal = test system: A498 renal

Structure (SMILES)	growth (HCT-15 colon)	growth (HT29 colon)	growth (SNB-75 CNS)	growth (SNB-19 CNS)	growth (U251 CNS)	growth (PC-3 prostate)	growth (SK-MEL-5 melanoma)	growth (UACC-62 melanoma)	growth (LOX IMVI melanoma)	growth (SK-MEL-28 melanoma)	growth (SK-MEL-2 melanoma)	growth (SN12C renal)	growth (UO-31 renal)	growth (TK-10 renal)	growth (ACHN renal)	growth (CAKI-1 renal)	growth (CCRF-CEM leukemia)	growth (MOLT-4 leukemia)	growth (A498 renal)
COc1cccc(-c2nc3sccn3c2-c2ccnc(NCCCNS(=O)(=O)c3ccccc3)n2)c1	29.7%	29.4%	92.6%	95.5%	71%	61.6%	9.71% (active)	14.2%	28.9%	43.4%	58.1%	55%	29.5%	82%	40.2%	52.5%	30%	29.4%	–
Nc1c(C(=O)Nc2cccc(Cl)c2Cl)sc2nc3c(cc12)C(=O)CCC3	75.5%	85.5%	54.7%	70.2%	120%	93.7%	49.8%	64.6%	95.5%	65%	38%	86.8%	78.8%	81.9%	98.1%	79%	86.2%	106%	-3.22% (active)
O=C(CCl)NCCNc1nccc(Nc2ccc(S(=O)(=O)Nc3ccccn3)cc2)n1	4.99% (active)	4.37% (active)	32.5%	17.4%	-68.1% (active)	36.3%	-41.6% (active)	5.42% (active)	-64.1% (active)	38%	32.8%	13.5%	47.4%	50%	25.6%	10.3%	12.3%	23.8%	–
c1ccc(CCn2nnc3c(Nc4ccc(N5CCOCC5)cc4)ncnc32)cc1	70.7%	81.3%	84.8%	95.7%	93.3%	65.1%	81.8%	85.8%	97.4%	104%	105%	92.1%	87.1%	121%	104%	86.3%	71.6%	66.4%	77.6%
COc1cc(OC)c(C(=O)/C=C/c2ccc(C#N)cc2)c(OC)c1	9.66% (active)	3.67% (active)	14.1%	16.7%	12.6%	37.4%	8.04% (active)	26.5%	6.31% (active)	39.2%	-11% (active)	19.6%	32.4%	19.1%	17.5%	18.5%	7.44% (active)	14.3%	–
Cc1ccc(Cn2c(-c3nonc3N)nc3ccccc32)cc1	50.5%	46.3%	57.4%	91%	77.5%	72.2%	76.2%	77.7%	71.7%	90%	78.2%	96.3%	66.2%	90.4%	92.3%	69.7%	67.2%	56.2%	40.4%
N#Cc1ccc(NC(=O)c2ccc3cccnc3c2O)cc1	31.4%	30.7%	43.8%	23.6%	14.6%	45.9%	14.4%	9.43% (active)	21.9%	34.5%	41.3%	33.7%	18.4%	34%	14.7%	-12.5% (active)	23.8%	12.7%	–
CCCCCCCCCCCCNC(=S)N/N=C/c1ccc(Cl)c(Cl)c1	87.2%	82.2%	96.8%	114%	108%	107%	99%	95.5%	120%	104%	99.8%	101%	89.2%	143%	94.9%	101%	–	93.8%	112%
COc1ccc(OC)c(-c2ccc(-c3ccccc3N)c3[nH]c4ccccc4c23)c1	88.3%	63.4%	89.7%	89.1%	77.9%	59%	79.4%	64.4%	84%	107%	77.1%	87.6%	58.4%	103%	80.7%	73%	103%	56.4%	–
Cc1cccc(-n2c(C)nc3ccc(NC(=O)NCCCl)cc3c2=O)c1	93.8%	106%	77.5%	101%	100%	93.5%	102%	103%	95.6%	113%	114%	107%	94.2%	99.6%	111%	97.6%	-43.7% (active)	105%	–
COc1cc(OC)c(C(=O)/C=C/c2ccc(C(F)(F)F)cc2)c(OC)c1	29.4%	26.9%	30%	57.5%	46.2%	54.5%	62.2%	48.2%	32.4%	67.4%	45.4%	41.2%	56.4%	84.6%	60%	79.3%	25.9%	24%	–
CCC(C)NCC(=O)O (centres undefined)	88.5%	78.8%	90.9%	107%	98.7%	102%	97.5%	108%	109%	104%	85.6%	110%	98.4%	107%	97.7%	97.7%	–	106%	107%
CCOC(=O)C(Cc1ccccc1)n1c(O)c(C=Nc2ccc(C(=O)OCCN(CC)CC)cc2)sc1=O (centres undefined)	89.4%	62.4%	99.7%	95.3%	96.3%	72.8%	88.7%	97.7%	93.7%	93.1%	90.7%	92.1%	84.7%	112%	104%	97.4%	68.2%	69.3%	–
O=C(CN1CCOCC1)Nc1ccc(-c2nc3ccccc3s2)cc1	93.7%	103%	100%	101%	89.5%	93%	92.7%	100%	99.9%	102%	115%	101%	95%	112%	104%	99.7%	95.5%	99.4%	–
COC1=CC(c2ccc[nH]2)=N/C1=C\c1[nH]c(C)c(CCCn2cc(CCCCCCCCC[C@@H]3Cc4cc(O)ccc4C4CC[C@]5(C)[C@@H](O)CC[C@H]5C43)nn2)c1C (some centres undefined)	35%	23.6%	88.8%	77.7%	44.1%	45%	35.5%	12.9%	13.4%	75.9%	69.7%	62.4%	49.8%	109%	40.8%	–	28.1%	67.1%	62.1%
CCNC(=O)C1CCCN1C(=O)C(CCCN=C(N)N)NC(=O)C(CC(C)C)NC(=O)C(CC(C)C)NC(=O)C(Cc1ccc(O)cc1)NC(=O)C(CO)NC(=O)C(Cc1c[nH]c2ccccc12)NC(=O)C(Cc1cnc[nH]1)NC(=O)C1CCC(=O)N1 (centres undefined)	102%	97.4%	90.3%	102%	94.8%	81.8%	95%	110%	95.1%	168%	102%	112%	93.7%	110%	97%	–	54.5%	86.5%	98%
CC(=O)n1cc([C@H]2CC[C@H](c3cn(C(C)=O)c4ccccc34)c3c2[nH]c2ccccc32)c2ccccc21	58.7%	67.7%	87.4%	93.2%	82.9%	53.2%	80%	64.4%	79.5%	100%	79.6%	84.7%	55.3%	92.8%	77.9%	57%	64.9%	57.6%	–
